About 83,000 compounds went through this panel and 20% of them were active in at least one assay; those are over-represented in the sample as a whole.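 Single-concentration screen, 48 h exposure, 96-well plates. Endpoint: percent growth. Below 10 = active.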 Active and inactive are the calls of the source.

In this test the test system is HCT-116 colon. The test is described as follows: NCI-60 one-dose screen, 48 h (100 = growth as untreated, 0 = no growth, -100 = all killed). Particulars: 10 µM unless noted. The procedure: Growth inhibition of the HCT-116 human tumor cell line is measured as a screen for anti-cancer activity. Cells are grown in 96 well plates and exposed to the test compound for 48 hours. Compounds are tested at a single concentration, which is 10^-5 M for most compounds. The reported endpoint is percent growth (GI% or GIPRCNT), where numbers from 0 - 100% represent growth inhibition, and numbers from -100% - 0 represent cell death. For example, a value of 40 represents 60% growth inhibition. A value of 0 means no net growth occurred over the course of the experiment. A value of -40 indicates 40% of cells at the beginning of the experiment died by the end of the experiment. A value of -100 means all cells are dead at the end of the experiment.
NCI-60 Human Tumor Cell Lines Screen was performed using the standard one-dose NCI protocol, which is described in more detail at https://dtp.cancer.gov/discovery_development/nci-60/default.htm.
Compounds with GIPRCNT values below 10 were considered active. Activity score was based on GIPRCNT using the following formula: […]
Score is 0 for GIPRCNT values of 100 or above, 50 for GIPRCNT values of 0, and 100 for GIPRCNT values of -100.
On to `O=C1c2cc3c(cc2-c2c1c1cc(F)c(F)cc1c(=O)n2CCCn1ccnc1)OCO3`, for which the growth is -12.8% (active).
Then `CCOc1ccc(C(C)=O)cc1NC(=O)c1cccc(-c2nnn(CC)n2)c1`, with 19.3% (inactive); and `C=CCSSc1ncnc2c1ncn2C1OC(CO)C(O)C1O` (stereo not given), with 22.4% (inactive).
For `CCNc1ncnc2c1cnn2C1CCCO1` (stereo not given), the growth was 100% (inactive).
Take `CC1=C[C@H]2c3c(c(O)c(O)c4oc5ccccc5c(=O)c34)[C@H](c3cc(O)c(O)c4oc5ccccc5c(=O)c34)[C@H]2C(C)(C)C1`: the growth is -84.8% (active).
The same measure for `O=c1cc(CSc2nnc(-c3ccc(F)cc3)o2)c2ccc3ccccc3c2o1`: 93.2% (inactive); for `Cn1cc(-c2nonc2-c2c[nH]c3ccccc23)c2cccnc21`: 24.3% (inactive); for `CC[C@@H]1O[C@H](O[C@@H](c2cnc[nH]2)[C@H](NC(=O)c2nc([C@H](CC(N)=O)NC[C@@H](N)C(N)=O)nc(N)c2C)C(=O)N[C@H](C)[C@H](O)[C@H](C)C(=O)N[C@@H](C(=O)NCCc2nc(-c3nc(C(=O)NCCCCN=C(N)N)cs3)cs2)[C@@H](C)O)[C@H](O[C@@H]2O[C@H](CO)[C@H](O)[C@H](OC(N)=O)[C@@H]2O)[C@H](C)[C@@H]1C`: 37% (inactive).
The same measure for `COc1cc(-c2nn(-c3ccc(C(=O)O)cc3)cc2C(=O)O)ccc1O`: 86.6% (inactive); for `CN1CCN=C1c1ccc(NC(=O)c2ccc(C(=O)Nc3ccc(C4=NCCN4C)cc3)cc2)cc1`: 91.1% (inactive).
Consider `O=C1NC(=O)C(c2ccc(Cl)cc2Cl)N1` (stereo not given), for which the growth is 103% (inactive).
For the compound `Cc1cc(C)nc(SC2=C(Nc3cc(Cl)ccc3O)C(=O)N(Cc3ccccc3)C2=O)n1`, the growth was 83% [30 µM] (inactive).
As to `C#Cc1cccc(NC(=O)c2ccccc2NC(=O)C=C)c1`, the growth was 102% [8.25 µM] (inactive).
For `Cc1cc(N2CCN(c3ccnc4cc(Cl)ccc34)CC2)nc(NC2CCCCC2)n1`, the growth was 3.19% (active).
For the compound `O=C(/C=C/c1ccc(C(F)(F)F)cc1)Nc1ccc(C=C2c3ccccc3C(=O)c3ccccc32)cc1`, the growth was 38.3% (inactive).
`Cn1c(=O)c2c(nc3n(-c4ccc(Cl)cc4Cl)c(Sc4nc(-c5ccccc5)c(C#N)c(=O)[nH]4)cn23)n(C)c1=O`: the growth was 18.6% (inactive).
The same measure for `COc1ccc(C(=O)c2sc3nc(C)cc(C)c3c2N)cc1OC`: 87% (inactive); for `N#C/C(=C\c1ccc(-c2ccc(Cl)c(Cl)c2)o1)c1nc(-c2ccco2)cs1`: 97.9% (inactive); for `CCCCn1cnc2c(Sc3c([N+](=O)[O-])ncn3C)nc(N)nc21`: 87.3% (inactive).
`COc1ccc(-c2nc3ccc(-c4nc5ccc(N6CCN(c7ccccc7)CC6)cc5[nH]4)cc3[nH]2)cc1OC`: the growth was -100% (active).
The same measure for `O=C(C(=O)c1ccc2c(c1)OCO2)c1ccc2c(c1)OCO2`: 101% (inactive); for `O=S(=O)(Nc1ccc(Br)c(Cl)c1)c1ccc(-c2cnc(C3CC3)o2)cc1`: 19.5% (inactive); for `COC(=O)c1ccc2oc(NC(=O)c3ccc(Nc4ccc([N+](=O)[O-])cc4C)c([N+](=O)[O-])c3)nc2c1`: 106% (inactive).
Turning to `O=C(Nc1ccc(Cl)cc1)c1cc2cc(F)ccc2cc1O`, the growth is 12.3% (inactive).
As for `O=C(COc1cccc(/C=C2\COc3ccccc3C2=O)c1)Nc1nccs1`, the growth is -100% (active).
Then `COc1cc2nnc3c4cccnc4[nH]c3c2cc1OC`, with 5.66% (active); and `COc1ccc(SC2c3ccc(C)cc3Oc3nc(N)c(C#N)c(N)c32)cc1` (stereo not given), with -64.4% (active).
Turning to `O=C1NC(=Nc2ccc(O)cc2)S/C1=C\c1cccc(Cl)c1`, the growth is 24.2% (inactive).
The same measure for `CCOC(=O)c1sc(Nc2ccc(Cl)cc2)nc1C`: 5.31% (active); for `CN(C)c1ccc(NC(=O)c2ccc(/C=C/C(=O)c3ncc[nH]3)cc2)cc1`: 46.4% (inactive); for `CC(=O)c1cc(C(=O)c2ccc3c(c2)Sc2ccccc2N3)n2ccccc12`: 0.708% (active).
As to `COc1ccc(-n2nc(C)c3c(Oc4ccc(NC(=O)Nc5c(Cl)cccc5Cl)cc4)ncnc32)cc1`, the growth is 109% (inactive).
The same measure for `CSc1ccc(SC2c3ccc(C)cc3Oc3nc(N)c(C#N)c(N)c32)cc1` (stereo not given): -83.3% (active).
Take `CCc1c(Nc2ccccc2C)nc(N)[nH]c1=O`: the growth is 98.4% (inactive).
Take `CCN1CCN(c2nc(NCCNc3ccnc4cc(Cl)ccc34)c3ccccc3n2)CC1`: the growth was 1.44% (active).
With `O=C(N=Nc1c(O)[nH]c2ccccc12)c1cc(-c2ccccc2)on1`, the growth was 99.7% (inactive).
Then `COc1cc(-c2nc3ccccc3[nH]2)ccc1OCc1nnc(-c2ccc(CC(C)C)cc2)o1`, with 82% (inactive); and `Cc1cc(N2CCOCC2)nc(NCc2cc(Nc3ccnc4cc(Cl)ccc34)ccc2F)n1`, with -78.4% (active); and `Cn1c(NCCc2ccc(O)c(O)c2)nc2c1c(=O)n(Cc1ccc(Cl)c(Cl)c1)c(=O)n2C`, with 64.8% (inactive).
Consider `Cc1nn(-c2ccc(F)cc2)c2ncnc(Oc3ccc(NC(=O)Nc4ccc(Cl)c(C(F)(F)F)c4)cc3)c12`, for which the growth is 102% (inactive).

The values above are taken from PubChem BioAssay (NCI).
